Paper PMC11062922 (Nature Chemical Biology, 2023)
Where two headings read alike, the source gives them in different places.

What was measured:
[1] = tested on: TNIK; conditions: read-out: apparent Kd, n = 1
[2] = tested on: ULK3; conditions: read-out: apparent Kd, n = 1
[3] = compound concentrations:100 nM and 1000 nM (sheet 'Lestaurtinib' of Supplementary Table 1),run:Lestaurtinib_02896_R2,Plate:MR030
[4] = compound concentrations:100 nM and 1000 nM (sheet 'Lestaurtinib' of Supplementary Table 1),run:Lestaurtinib_02896_R3,Plate:MR030
[5] = compound concentrations:100 nM and 1000 nM (sheet 'Lestaurtinib' of Supplementary Table 1),run:Lestaurtinib_03252_R1,Plate:MR032
[6] = compound concentrations:100 nM and 1000 nM (sheet 'Lestaurtinib' of Supplementary Table 1),run:Lestaurtinib_03260_R1,Plate:MR033

Lestaurtinib
potency estimated from few doses ([1]; compound concentrations:100 nM and 1000 nM (sheet 'Lestaurtinib' of Supplementary Table 1),run:Lestaurtinib_02795_R2,Plate:MR022): 154 nM
potency estimated from few doses ([1]; compound concentrations:100 nM and 1000 nM (sheet 'Lestaurtinib' of Supplementary Table 1),run:Lestaurtinib_02795_R3,Plate:MR022): 504 nM
potency estimated from few doses ([1]; compound concentrations:100 nM and 1000 nM (sheet 'Lestaurtinib' of Supplementary Table 1),run:Lestaurtinib_02802_R1,Plate:MR029): 121 nM
potency estimated from few doses ([1]; compound concentrations:100 nM and 1000 nM (sheet 'Lestaurtinib' of Supplementary Table 1),run:Lestaurtinib_02802_R2,Plate:MR029): 141 nM
potency estimated from few doses ([1]; compound concentrations:100 nM and 1000 nM (sheet 'Lestaurtinib' of Supplementary Table 1),run:Lestaurtinib_02896_R1,Plate:MR030): 444 nM
potency estimated from few doses [1, 3]: 356 nM
potency estimated from few doses [1, 4]: 484 nM
potency estimated from few doses ([1]; compound concentrations:100 nM and 1000 nM (sheet 'Lestaurtinib' of Supplementary Table 1),run:Lestaurtinib_03172_R2,Plate:MR031): 157 nM
potency estimated from few doses ([1]; compound concentrations:100 nM and 1000 nM (sheet 'Lestaurtinib' of Supplementary Table 1),run:Lestaurtinib_03172_R3,Plate:MR031): 561 nM
potency estimated from few doses [1, 5]: 143 nM
potency estimated from few doses [1, 6]: 428 nM
potency estimated from few doses ([1]; compound concentrations:100 nM and 1000 nM (sheet 'Lestaurtinib' of Supplementary Table 1),run:Lestaurtinib_03260_R2,Plate:MR033): 808 nM
potency estimated from few doses ([1]; compound concentrations:100 nM and 1000 nM (sheet 'Lestaurtinib' of Supplementary Table 1),run:Lestaurtinib_03260_R3,Plate:MR033): 717 nM
potency estimated from few doses ([2]; compound concentrations:100 nM and 1000 nM (sheet 'Lestaurtinib' of Supplementary Table 1),run:Lestaurtinib_02339_R1,Plate:MR001): 270 nM
potency estimated from few doses ([2]; compound concentrations:100 nM and 1000 nM (sheet 'Lestaurtinib' of Supplementary Table 1),run:Lestaurtinib_02339_R3,Plate:MR001): 265 nM
potency estimated from few doses ([2]; compound concentrations:100 nM and 1000 nM (sheet 'Lestaurtinib' of Supplementary Table 1),run:Lestaurtinib_02364_R1,Plate:MR002): 301 nM
potency estimated from few doses ([2]; compound concentrations:100 nM and 1000 nM (sheet 'Lestaurtinib' of Supplementary Table 1),run:Lestaurtinib_02364_R2,Plate:MR002): 295 nM
potency estimated from few doses ([2]; compound concentrations:100 nM and 1000 nM (sheet 'Lestaurtinib' of Supplementary Table 1),run:Lestaurtinib_02367_R1,Plate:MR003): 146 nM
potency estimated from few doses ([2]; compound concentrations:100 nM and 1000 nM (sheet 'Lestaurtinib' of Supplementary Table 1),run:Lestaurtinib_02367_R2,Plate:MR003): 218 nM
potency estimated from few doses ([2]; compound concentrations:100 nM and 1000 nM (sheet 'Lestaurtinib' of Supplementary Table 1),run:Lestaurtinib_02367_R3,Plate:MR003): 228 nM
potency estimated from few doses ([2]; compound concentrations:100 nM and 1000 nM (sheet 'Lestaurtinib' of Supplementary Table 1),run:Lestaurtinib_02381_R1,Plate:MR004): 154 nM
potency estimated from few doses ([2]; compound concentrations:100 nM and 1000 nM (sheet 'Lestaurtinib' of Supplementary Table 1),run:Lestaurtinib_02407_R1,Plate:MR005): 137 nM
potency estimated from few doses ([2]; compound concentrations:100 nM and 1000 nM (sheet 'Lestaurtinib' of Supplementary Table 1),run:Lestaurtinib_02422_R1,Plate:MR006): 113 nM
potency estimated from few doses ([2]; compound concentrations:100 nM and 1000 nM (sheet 'Lestaurtinib' of Supplementary Table 1),run:Lestaurtinib_02422_R2,Plate:MR006): 60.5 nM
potency estimated from few doses ([2]; compound concentrations:100 nM and 1000 nM (sheet 'Lestaurtinib' of Supplementary Table 1),run:Lestaurtinib_02422_R3,Plate:MR006): 134 nM
potency estimated from few doses ([2]; compound concentrations:100 nM and 1000 nM (sheet 'Lestaurtinib' of Supplementary Table 1),run:Lestaurtinib_02437_R1,Plate:MR007): 239 nM
potency estimated from few doses ([2]; compound concentrations:100 nM and 1000 nM (sheet 'Lestaurtinib' of Supplementary Table 1),run:Lestaurtinib_02437_R2,Plate:MR007): 253 nM
potency estimated from few doses ([2]; compound concentrations:100 nM and 1000 nM (sheet 'Lestaurtinib' of Supplementary Table 1),run:Lestaurtinib_02437_R3,Plate:MR007): 22.5 nM
potency estimated from few doses ([2]; compound concentrations:100 nM and 1000 nM (sheet 'Lestaurtinib' of Supplementary Table 1),run:Lestaurtinib_02438_R2,Plate:MR008): 236 nM
potency estimated from few doses ([2]; compound concentrations:100 nM and 1000 nM (sheet 'Lestaurtinib' of Supplementary Table 1),run:Lestaurtinib_02438_R3,Plate:MR008): 286 nM
potency estimated from few doses ([2]; compound concentrations:100 nM and 1000 nM (sheet 'Lestaurtinib' of Supplementary Table 1),run:Lestaurtinib_02443_R1,Plate:MR009): 231 nM
potency estimated from few doses ([2]; compound concentrations:100 nM and 1000 nM (sheet 'Lestaurtinib' of Supplementary Table 1),run:Lestaurtinib_02443_R2,Plate:MR009): 239 nM
potency estimated from few doses ([2]; compound concentrations:100 nM and 1000 nM (sheet 'Lestaurtinib' of Supplementary Table 1),run:Lestaurtinib_02443_R3,Plate:MR009): 196 nM
potency estimated from few doses ([2]; compound concentrations:100 nM and 1000 nM (sheet 'Lestaurtinib' of Supplementary Table 1),run:Lestaurtinib_02473_R1,Plate:MR010): 232 nM
potency estimated from few doses ([2]; compound concentrations:100 nM and 1000 nM (sheet 'Lestaurtinib' of Supplementary Table 1),run:Lestaurtinib_02473_R2,Plate:MR010): 253 nM
potency estimated from few doses ([2]; compound concentrations:100 nM and 1000 nM (sheet 'Lestaurtinib' of Supplementary Table 1),run:Lestaurtinib_02482_R1,Plate:MR011): 240 nM
potency estimated from few doses ([2]; compound concentrations:100 nM and 1000 nM (sheet 'Lestaurtinib' of Supplementary Table 1),run:Lestaurtinib_02482_R2,Plate:MR011): 244 nM
potency estimated from few doses ([2]; compound concentrations:100 nM and 1000 nM (sheet 'Lestaurtinib' of Supplementary Table 1),run:Lestaurtinib_02482_R3,Plate:MR011): 219 nM
potency estimated from few doses ([2]; compound concentrations:100 nM and 1000 nM (sheet 'Lestaurtinib' of Supplementary Table 1),run:Lestaurtinib_02487_R1,Plate:MR012): 144 nM
potency estimated from few doses ([2]; compound concentrations:100 nM and 1000 nM (sheet 'Lestaurtinib' of Supplementary Table 1),run:Lestaurtinib_02487_R2,Plate:MR012): 219 nM
potency estimated from few doses ([2]; compound concentrations:100 nM and 1000 nM (sheet 'Lestaurtinib' of Supplementary Table 1),run:Lestaurtinib_02487_R3,Plate:MR012): 250 nM
potency estimated from few doses ([2]; compound concentrations:100 nM and 1000 nM (sheet 'Lestaurtinib' of Supplementary Table 1),run:Lestaurtinib_02496_R1,Plate:MR013): 131 nM
potency estimated from few doses ([2]; compound concentrations:100 nM and 1000 nM (sheet 'Lestaurtinib' of Supplementary Table 1),run:Lestaurtinib_02496_R2,Plate:MR013): 165 nM
potency estimated from few doses ([2]; compound concentrations:100 nM and 1000 nM (sheet 'Lestaurtinib' of Supplementary Table 1),run:Lestaurtinib_02496_R3,Plate:MR013): 254 nM
potency estimated from few doses ([2]; compound concentrations:100 nM and 1000 nM (sheet 'Lestaurtinib' of Supplementary Table 1),run:Lestaurtinib_02566_R1,Plate:MR014): 153 nM
potency estimated from few doses ([2]; compound concentrations:100 nM and 1000 nM (sheet 'Lestaurtinib' of Supplementary Table 1),run:Lestaurtinib_02566_R3,Plate:MR014): 242 nM
potency estimated from few doses ([2]; compound concentrations:100 nM and 1000 nM (sheet 'Lestaurtinib' of Supplementary Table 1),run:Lestaurtinib_02572_R3,Plate:MR015): 329 nM
potency estimated from few doses ([2]; compound concentrations:100 nM and 1000 nM (sheet 'Lestaurtinib' of Supplementary Table 1),run:Lestaurtinib_02577_R2,Plate:MR016): 271 nM
potency estimated from few doses ([2]; compound concentrations:100 nM and 1000 nM (sheet 'Lestaurtinib' of Supplementary Table 1),run:Lestaurtinib_02577_R3,Plate:MR016): 224 nM
potency estimated from few doses ([2]; compound concentrations:100 nM and 1000 nM (sheet 'Lestaurtinib' of Supplementary Table 1),run:Lestaurtinib_02584_R1,Plate:MR017): 232 nM
potency estimated from few doses ([2]; compound concentrations:100 nM and 1000 nM (sheet 'Lestaurtinib' of Supplementary Table 1),run:Lestaurtinib_02584_R2,Plate:MR017): 261 nM
potency estimated from few doses ([2]; compound concentrations:100 nM and 1000 nM (sheet 'Lestaurtinib' of Supplementary Table 1),run:Lestaurtinib_02584_R3,Plate:MR017): 254 nM
potency estimated from few doses ([2]; compound concentrations:100 nM and 1000 nM (sheet 'Lestaurtinib' of Supplementary Table 1),run:Lestaurtinib_02601_R1,Plate:MR018): 290 nM
potency estimated from few doses ([2]; compound concentrations:100 nM and 1000 nM (sheet 'Lestaurtinib' of Supplementary Table 1),run:Lestaurtinib_02601_R2,Plate:MR018): 271 nM
potency estimated from few doses ([2]; compound concentrations:100 nM and 1000 nM (sheet 'Lestaurtinib' of Supplementary Table 1),run:Lestaurtinib_02601_R3,Plate:MR018): 297 nM
potency estimated from few doses ([2]; compound concentrations:100 nM and 1000 nM (sheet 'Lestaurtinib' of Supplementary Table 1),run:Lestaurtinib_02624_R2,Plate:MR020): 258 nM
potency estimated from few doses ([2]; compound concentrations:100 nM and 1000 nM (sheet 'Lestaurtinib' of Supplementary Table 1),run:Lestaurtinib_02624_R3,Plate:MR020): 269 nM
potency estimated from few doses ([2]; compound concentrations:100 nM and 1000 nM (sheet 'Lestaurtinib' of Supplementary Table 1),run:Lestaurtinib_02724_R1,Plate:MR021): 243 nM
potency estimated from few doses ([2]; compound concentrations:100 nM and 1000 nM (sheet 'Lestaurtinib' of Supplementary Table 1),run:Lestaurtinib_02724_R2,Plate:MR021): 220 nM
potency estimated from few doses ([2]; compound concentrations:100 nM and 1000 nM (sheet 'Lestaurtinib' of Supplementary Table 1),run:Lestaurtinib_02741_R1,Plate:MR023): 268 nM
potency estimated from few doses ([2]; compound concentrations:100 nM and 1000 nM (sheet 'Lestaurtinib' of Supplementary Table 1),run:Lestaurtinib_02748_R1,Plate:MR024): 144 nM
potency estimated from few doses ([2]; compound concentrations:100 nM and 1000 nM (sheet 'Lestaurtinib' of Supplementary Table 1),run:Lestaurtinib_02748_R2,Plate:MR024): 132 nM
potency estimated from few doses ([2]; compound concentrations:100 nM and 1000 nM (sheet 'Lestaurtinib' of Supplementary Table 1),run:Lestaurtinib_02752_R1,Plate:MR025): 260 nM
potency estimated from few doses ([2]; compound concentrations:100 nM and 1000 nM (sheet 'Lestaurtinib' of Supplementary Table 1),run:Lestaurtinib_02765_R1,Plate:MR026): 320 nM
potency estimated from few doses ([2]; compound concentrations:100 nM and 1000 nM (sheet 'Lestaurtinib' of Supplementary Table 1),run:Lestaurtinib_02765_R3,Plate:MR026): 304 nM
potency estimated from few doses ([2]; compound concentrations:100 nM and 1000 nM (sheet 'Lestaurtinib' of Supplementary Table 1),run:Lestaurtinib_02768_R1,Plate:MR028): 240 nM
potency estimated from few doses ([2]; compound concentrations:100 nM and 1000 nM (sheet 'Lestaurtinib' of Supplementary Table 1),run:Lestaurtinib_02768_R3,Plate:MR028): 206 nM
potency estimated from few doses ([2]; compound concentrations:100 nM and 1000 nM (sheet 'Lestaurtinib' of Supplementary Table 1),run:Lestaurtinib_02802_R3,Plate:MR029): 237 nM
potency estimated from few doses [2, 3]: 236 nM
potency estimated from few doses [2, 4]: 158 nM
potency estimated from few doses ([2]; compound concentrations:100 nM and 1000 nM (sheet 'Lestaurtinib' of Supplementary Table 1),run:Lestaurtinib_03172_R1,Plate:MR031): 259 nM
potency estimated from few doses [2, 5]: 261 nM
potency estimated from few doses [2, 6]: 314 nM
